Measurements from PubChem BioAssay (Tox21).
Several values for one entry are separate records, joined by “and”; a condition that tells them apart may be missing. Equal values may be shown once. Inconclusive results are not listed. A structure can be active in one record and inactive in another. Activity calls are given as the source filed them. Unless noted, the call rests on the fitted dose curve.

Tests used:
[1] = Nuclear factor erythroid 2-related factor 2/antioxidant responsive element (Nrf2/ARE) small molecule agonists: qHTS cell viability counter screen in human keratinocytes (AID 1919968; active means well fitted curve in the direction sought with a large enough effect in the repeat runs; an effect the other way counts as inactive or inconclusive; further: nearly all actives have a fitted effect of over 55% in size; further: potency means the concentration at half of the fitted maximal effect)
Outline: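 Cells of the KeratinoSens line were plated at 1,500 per well and left for 5 h before compound transfer from DMSO stocks. After a 23 h incubation (37 C, 5% CO2), CellTiter-Fluor was added. Signal was taken as fluorescence intensity 1 h later.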

[2] = molecular target: KiSS-1 receptor (Homo sapiens) (UniProt Q969F8); assay: Human kisspeptin (KISS1R) small molecule agonists, calcium flux assay in KISS1R-HEK293 cells (AID 1920064; active means well fitted curve in the direction sought with a large enough effect in the repeat runs; an effect the other way counts as inactive or inconclusive)
KiSS-1 receptor (Homo sapiens), sequence (Q969F8 whole entry, looked up): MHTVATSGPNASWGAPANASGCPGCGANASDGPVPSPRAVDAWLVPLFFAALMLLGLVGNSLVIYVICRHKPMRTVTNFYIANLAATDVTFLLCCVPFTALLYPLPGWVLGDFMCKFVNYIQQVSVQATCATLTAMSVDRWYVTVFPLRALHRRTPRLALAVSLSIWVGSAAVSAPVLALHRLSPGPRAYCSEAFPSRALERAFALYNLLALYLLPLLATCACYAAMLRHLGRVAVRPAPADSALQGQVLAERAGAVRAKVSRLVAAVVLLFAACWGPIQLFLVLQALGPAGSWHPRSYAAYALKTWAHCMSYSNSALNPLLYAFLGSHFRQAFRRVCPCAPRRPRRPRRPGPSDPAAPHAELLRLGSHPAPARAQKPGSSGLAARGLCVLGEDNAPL
Outline: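 Cell line: HEK293, stable human KISS1R. Dye loading 1 h at 37 C after 18 h culture. Read: kinetic fluorescence, 480/540 nm, 3 min at 1 s intervals.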

[3] = p53 small molecule agonists, cell-based qHTS assay with human liver microsomes (AID 1963577);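 further: p53 response element beta-lactamase reporter cells with liver microsomes plus NADPH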
Outline: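 Steps: plate p53RE-bla cells, incubate 5 h at 37 C; add compound in DMSO; add microsomes (0.5 mg/mL final) and NADPH (0.5 mg/mL final); incubate 16 h at 37 C; add LiveBLAzer, 2 h RT; read fluorescence.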

[4] = p53 small molecule agonists, cell-based qHTS assay with rat liver microsomes (AID 1963578)
Outline: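 Metabolic activation is supplied by rat liver microsomes with NADPH (each 0.5 mg/mL final). p53RE-bla cells incubate with compound 16 h at 37 C; reporter activity is measured by LiveBLAzer fluorescence.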

[5] = p53 small molecule agonists, cell-based qHTS assay with human liver microsomes: qHTS cell viability counter screen (AID 1963579); further: nearly all actives have a fitted effect of over 45% in size
Outline: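 After the 460/530 nm beta-lactamase read, CellTiter-Glo was added to the same wells and luminescence measured after 30 min at room temperature, giving viability of p53RE-bla cells treated 16 h with compounds plus microsomes and NADPH.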

[6] = p53 small molecule agonists, cell-based qHTS assay: qHTS cell viability counter screen (AID 1963581); further: nearly all actives have a fitted effect of over 45% in size; further: potency means the concentration at half of the fitted maximal effect
Outline: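 ATP content measured by luminescence in HCT-116 p53RE-bla cells treated 16 h at 37 C, same wells as the reporter screen.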

[7] = p53 small molecule agonists, cell-based qHTS assay (AID 1963582; active means well fitted activation curve with a large enough effect in the signal ratio in the repeat runs, not every such curve was filed as active; the % refers to the signal ratio)
Outline: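 16 h compound exposure (37 C) of p53 response element–bla cells, preceded by 5 h recovery at 37 C/5% CO2; read-out via LiveBLAzer B/G FRET substrate, 2 h RT, fluorescence intensity.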

[8] = molecular target: 5-hydroxytryptamine receptor 2A (Homo sapiens) (UniProt P28223); assay: 5-hydroxytryptamine receptor 2A (HTR2A) small molecule antagonists, cell-based qHTS assay (AID 1963586); further: nearly all actives have a fitted effect of over 45% in size
5-hydroxytryptamine receptor 2A (Homo sapiens), sequence (P28223 whole entry, looked up): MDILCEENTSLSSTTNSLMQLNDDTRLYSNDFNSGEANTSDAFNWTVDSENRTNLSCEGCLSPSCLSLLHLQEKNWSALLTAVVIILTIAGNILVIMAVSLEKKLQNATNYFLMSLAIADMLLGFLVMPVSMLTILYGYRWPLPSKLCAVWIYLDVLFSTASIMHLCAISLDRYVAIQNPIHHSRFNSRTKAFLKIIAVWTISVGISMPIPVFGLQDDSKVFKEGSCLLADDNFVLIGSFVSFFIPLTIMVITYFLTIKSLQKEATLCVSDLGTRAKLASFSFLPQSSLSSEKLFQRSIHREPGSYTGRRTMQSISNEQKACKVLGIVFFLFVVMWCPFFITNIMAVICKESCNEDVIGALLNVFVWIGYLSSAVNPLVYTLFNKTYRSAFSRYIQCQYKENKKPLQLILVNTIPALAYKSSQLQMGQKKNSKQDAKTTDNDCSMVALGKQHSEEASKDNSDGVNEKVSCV
Outline: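 CHO cells stably expressing human HTR2A were plated for 18 h at 37 C, then loaded with calcium dye for 1 h. Compounds were preincubated 5 min at room temperature before DOI (4 nM solution) was added. Kinetic fluorescence was read for 3 min.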

[9] = molecular target: 5-hydroxytryptamine receptor 2A (Homo sapiens) (UniProt P28223); assay: 5-hydroxytryptamine receptor 2A (HTR2A) small molecule agonists, cell-based qHTS assay (AID 1963587); further: nearly all actives have a fitted effect of over 30% in size; further: potency means the concentration at half of the fitted maximal effect
Outline: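 HTR2A-CHO cells, plated 18 h at 37 C/5% CO2, dye-loaded 1 h at 37 C; compounds in DMSO added by pin tool (agonist mode). Intracellular calcium flux read as kinetic fluorescence on FDSS over 2 min at 1 s intervals.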

[10] = molecular target: Muscarinic acetylcholine receptor M1 (Homo sapiens) (UniProt P11229); assay: Cholinergic receptor muscarinic 1 (CHRM1) small molecule antagonists, cell-based qHTS assay (AID 1963588); further: nearly all actives have a fitted effect of over 40% in size
Muscarinic acetylcholine receptor M1 (Homo sapiens), sequence (P11229 whole entry, looked up): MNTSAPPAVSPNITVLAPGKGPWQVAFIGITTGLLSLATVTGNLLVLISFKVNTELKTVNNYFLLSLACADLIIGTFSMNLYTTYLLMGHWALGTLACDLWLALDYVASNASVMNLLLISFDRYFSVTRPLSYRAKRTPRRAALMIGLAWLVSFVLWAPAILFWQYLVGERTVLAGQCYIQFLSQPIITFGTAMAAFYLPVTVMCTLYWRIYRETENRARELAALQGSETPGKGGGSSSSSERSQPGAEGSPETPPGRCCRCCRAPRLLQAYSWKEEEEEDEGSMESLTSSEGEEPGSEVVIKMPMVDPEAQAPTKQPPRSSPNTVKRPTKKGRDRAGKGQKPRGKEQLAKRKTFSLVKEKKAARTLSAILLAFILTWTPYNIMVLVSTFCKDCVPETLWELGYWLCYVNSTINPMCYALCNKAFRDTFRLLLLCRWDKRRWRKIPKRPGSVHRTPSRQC
Outline: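 Compounds were tested at 15 concentrations in three independent runs. Dye-loaded CHRM1-CHO cells were exposed 5 min at room temperature before stimulation by acetylcholine added at 50nM. Intracellular calcium was read kinetically on FDSS for 3 min.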

[11] = molecular target: Muscarinic acetylcholine receptor M1 (Homo sapiens) (UniProt P11229); assay: Cholinergic receptor muscarinic 1 (CHRM1) small molecule agonists, cell-based qHTS assay (AID 1963589); further: nearly all actives have a fitted effect of over 35% in size
Outline: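 Homogeneous fluorescence calcium flux, agonist mode. Human M1-expressing CHO cells; compound dosed at 15 concentrations, three independent runs; signal sampled every 1 sec.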

[12] = cAMP Responsive Elements (CRE) small molecule antagonists, cell-based qHTS assay (AID 1963591; active means well fitted inhibition curve with a large enough effect in the signal ratio in the repeat runs, not every such curve was filed as active; the % refers to the signal ratio)
Outline: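 First, CRE-bla HEK293T cells settled 18 h at 37 C. Next, compound and 0.25 uM final NKH477 were applied for 3 h. Last, LiveBLAzer B/G substrate was loaded for 2 h at room temperature.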

[13] = molecular target: Beta-2 adrenergic receptor (Homo sapiens) (UniProt P07550); assay: Adrenergic beta2 receptor (ADRB2) small molecule antagonists, cell-based qHTS assay (AID 1963592); further: series mostly up to about 92 µM; nearly all actives have a fitted effect of over 50% in size
Beta-2 adrenergic receptor (Homo sapiens), sequence (P07550 whole entry, looked up): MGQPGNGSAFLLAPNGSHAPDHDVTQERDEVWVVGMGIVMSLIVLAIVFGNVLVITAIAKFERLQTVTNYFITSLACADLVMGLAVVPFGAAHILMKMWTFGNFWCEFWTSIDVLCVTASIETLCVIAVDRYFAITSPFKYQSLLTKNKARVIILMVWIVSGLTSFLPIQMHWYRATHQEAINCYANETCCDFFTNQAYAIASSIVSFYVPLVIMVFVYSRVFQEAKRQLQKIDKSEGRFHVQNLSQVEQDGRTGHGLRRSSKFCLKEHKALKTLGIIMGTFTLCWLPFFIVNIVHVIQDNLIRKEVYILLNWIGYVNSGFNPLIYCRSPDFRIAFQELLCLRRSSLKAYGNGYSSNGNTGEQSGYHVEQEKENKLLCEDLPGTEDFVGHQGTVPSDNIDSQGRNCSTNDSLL
Outline: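 Assay format: CHO-ADRB2 cells, 18-20hr seeding at 37C/5% CO2, then compound plus 1nM isoproterenol agonist mix for 0.5hr RT. Homogeneous time-resolved fluorescence cAMP detection after 1hr, expressed as 665/615 nm ratio.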

[14] = molecular target: Beta-2 adrenergic receptor (Homo sapiens) (UniProt P07550); assay: Adrenergic beta2 receptor (ADRB2) small molecule agonists, cell-based qHTS assay (AID 1963593);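 further: CHO cells stably overexpressing human ADRB2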
Outline: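 CHO cells stably over-expressing ADRB2 were plated overnight at 37C, then dosed with compounds plus a stimulation mix containing 100uM IBMX and 25uM Ro-20-1724 for 0.5hr at room temperature. cAMP was measured by HTRF competition, 1hr.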

[15] = molecular target: D(2) dopamine receptor (Homo sapiens) (UniProt P14416); assay: Dopamine D2 receptor (DRD2) small molecule agonists, cell-based qHTS assay (AID 1963594); further: nearly all actives have a fitted effect of over 35% in size
D(2) dopamine receptor (Homo sapiens), sequence (P14416 whole entry, looked up): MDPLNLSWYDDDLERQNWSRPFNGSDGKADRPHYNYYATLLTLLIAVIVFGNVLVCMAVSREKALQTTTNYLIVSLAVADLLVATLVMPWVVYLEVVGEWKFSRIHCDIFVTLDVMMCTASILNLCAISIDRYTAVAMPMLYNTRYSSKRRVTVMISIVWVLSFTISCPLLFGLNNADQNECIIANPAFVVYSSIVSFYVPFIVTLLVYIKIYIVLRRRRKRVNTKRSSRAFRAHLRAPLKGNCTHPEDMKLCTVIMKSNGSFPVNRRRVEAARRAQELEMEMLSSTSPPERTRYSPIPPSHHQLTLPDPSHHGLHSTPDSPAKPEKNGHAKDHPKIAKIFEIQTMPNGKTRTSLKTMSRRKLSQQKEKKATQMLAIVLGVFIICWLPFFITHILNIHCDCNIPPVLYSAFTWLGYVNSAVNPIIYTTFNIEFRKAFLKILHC
Outline: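 HEK293 cells stably expressing DRD2 were cultured 24 h at 37 C, then given Ro20-1724 (0.1 mM final) and compounds for 10 min at room temperature. NKH477 (200nM) was then added for 30 min. cAMP was read by HTRF.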

[16] = molecular target: D(2) dopamine receptor (Homo sapiens) (UniProt P14416); assay: Dopamine D2 receptor (DRD2) small molecule antagonists, cell-based qHTS assay (AID 1963595; active means well fitted inhibition curve with a large enough effect in the signal ratio in the repeat runs, with a control signal flat; the % refers to the signal ratio)
Outline: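 Human DRD2 antagonist qHTS measuring cAMP by HTRF. The cells are exposed to compound for 10 min, then to NKH477 (200 nM) and quinpirole (12 nM) for 30 min at RT, with Ro20-1724 (0.1 mM) present throughout.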

[17] = molecular target: Gonadotropin-releasing hormone receptor (Homo sapiens) (UniProt P30968); assay: Human gonadotropin-releasing hormone receptor (GnRHR) small molecule agonists, calcium flux assay in GnRHR-HEK293 cells (AID 1920063); further: nearly all actives have a fitted effect of over 35% in size
Gonadotropin-releasing hormone receptor (Homo sapiens), sequence (P30968 whole entry, looked up): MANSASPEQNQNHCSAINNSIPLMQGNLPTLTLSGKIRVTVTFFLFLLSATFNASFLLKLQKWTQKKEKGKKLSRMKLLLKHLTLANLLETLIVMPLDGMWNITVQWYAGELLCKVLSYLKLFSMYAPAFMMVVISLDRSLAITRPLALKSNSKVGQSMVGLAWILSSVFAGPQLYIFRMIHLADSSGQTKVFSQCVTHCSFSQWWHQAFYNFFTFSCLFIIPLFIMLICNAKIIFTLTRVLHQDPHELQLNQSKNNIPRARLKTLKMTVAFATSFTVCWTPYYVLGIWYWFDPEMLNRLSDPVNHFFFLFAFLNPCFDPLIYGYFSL
Outline: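 Compounds dissolved in DMSO are pin-transferred onto dye-loaded GnRHR-HEK293 cells, which were seeded 18 h before at 37 C/5% CO2. Calcium signal is read as fluorescence intensity at 1 s intervals for 3 min.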

[18] = G protein-coupled receptor (GPCR) small molecule agonists, calcium flux assay: HEK293 wild type cell line counter screen (AID 1920065)
Outline: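 Tox21 10K compounds, 15 concentrations each in triplicate, pin-transferred in DMSO onto dye-loaded cells; kinetic read at 480/540 nm for 3 min, 1 s intervals.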

[19] = p53 small molecule agonists, cell-based qHTS assay with rat liver microsomes: qHTS cell viability counter screen (AID 1963580); further: nearly all actives have a fitted effect of over 45% in size
Outline: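 Luminescent ATP readout (CellTiter-Glo, 30 min at room temperature) reports viability of p53RE-bla HCT-116 cells after 16 h at 37 C with test compounds under metabolic activation by rat liver microsomes and NADPH at 0.5 mg/mL final each.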

[20] = cAMP Responsive Elements (CRE) small molecule agonists, cell-based qHTS assay (AID 1963590)
Outline: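 HEK 293T cells stably bearing CRE-bla were plated at 2,000 cells per well and rested 18 h. Compounds, positive controls or DMSO were added for 3 h at 37 C. LiveBLAzer B/G substrate was then loaded for 2 h at room temperature.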

Measured: Potency

C#CC1(O)CC[C@H]2[C@@H]3CCC4=CCCC[C@@H]4[C@H]3CC[C@@]21C (some centres undefined)
inactive: [2] | [3] | [4] | [5] | [7] | [8] | [10] | [11] | [12] | [13] | [14] | [15] | [16]
27.3 µM (active) and inactive: [1]
54.9 µM (active) and inactive: [9]
40.8 µM (active) and inactive: [6]

C=C(C)CC(C)(C)C
inactive: [1] | [17] | [18] | [3] | [4] | [5] | [19] | [6] | [8] | [9] | [10] | [11] | [20] | [12] | [13] | [14] | [15] | [16]

O=C1NS(=O)(=O)c2ccccc21
inactive: [1] | [17] | [2] | [18] | [5] | [19] | [6] | [8] | [9] | [10] | [11] | [20] | [12] | [13] | [14] | [15] | [16]

CCc1cc(C(N)=S)ccn1
inactive: [1] | [17] | [18] | [3] | [4] | [5] | [6] | [7] | [8] | [9] | [10] | [12] | [13] | [14] | [15] | [16]

CCCCOC(=O)CC(CC(=O)OCCCC)(OC(C)=O)C(=O)OCCCC
inactive: [1] | [17] | [18] | [3] | [19] | [6] | [7] | [8] | [9] | [10] | [11] | [20] | [12] | [13] | [16]

CCCCC1(COC(=O)CCC(=O)O)C(=O)N(c2ccccc2)N(c2ccccc2)C1=O
inactive: [1] | [17] | [18] | [3] | [19] | [6] | [7] | [8] | [10] | [11] | [20] | [12] | [13] | [14] | [15] | [16]

CN(C)CCOC(=O)COc1ccc(Cl)cc1
inactive: [1] | [17] | [2] | [18] | [3] | [4] | [19] | [6] | [7] | [9] | [11] | [12] | [13] | [14] | [15] | [16]

C[C@]12CC[C@@H]3c4ccc(O)cc4C[C@@H](CCCCCCCCCS(=O)CCCC(F)(F)C(F)(F)F)[C@H]3[C@@H]1CC[C@@H]2O (some centres undefined)
inactive: [17] | [3] | [5] | [19] | [6] | [7] | [8] | [9] | [10] | [20] | [12] | [13] | [15] | [16]
inactive and 4.73 µM (active): [1]

CCCCOCCOCCSC#N
inactive: [1] | [17] | [2] | [18] | [4] | [5] | [19] | [6] | [7] | [8] | [11] | [20] | [12] | [13] | [14] | [15] | [16]

O=NO
inactive: [1] | [17] | [2] | [18] | [5] | [19] | [6] | [8] | [9] | [10] | [11] | [20] | [12] | [13] | [15] | [16]

CC(=O)OCCOC(C)=O
inactive: [1] | [2] | [18] | [3] | [4] | [5] | [19] | [6] | [7] | [8] | [9] | [10] | [11] | [12] | [13] | [14] | [15] | [16]

C/C=C/C=C/C(=O)O
inactive: [1] | [17] | [2] | [18] | [19] | [6] | [8] | [9] | [10] | [11] | [20] | [12] | [13] | [15] | [16]

C[C@]12C=CC(=O)C=C1CC[C@@H]1[C@@H]2[C@@H](O)C[C@@]2(C)[C@H]1CC[C@]2(O)C(=O)CO
inactive: [1] | [17] | [2] | [18] | [3] | [4] | [19] | [6] | [20] | [12] | [13] | [14] | [15] | [16]
